Among the data in PubChem BioAssay (NCATS) are activity, negative = cell killing and Potency values, retold here.

The structures appear in SMILES notation. Records with an inconclusive call do not appear. Activity calls are given as the source filed them. Calls come from the whole dose curve; as a rule, active = well fitted inhibition curve with a large enough effect; inconclusive = small, poorly fitted or top-dose-only effect; inactive = flat fitted curve, though single readings scatter.
% is set by controls: 0 for no effect and ±100 for the full control effect; potency is the fitted concentration of half-maximal effect.

One experiment in a line: Drug repurposing screens with cells derived from glioblastoma tumor samples (AID 1345199). Note: nearly all actives have a fitted effect of over 40% in size. The settings on record: GBM patient neurospheres viability, ATP luminescence, 48 h; at 45.9 µM (top of the series); tumour line B. In a few lines:
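Primary testing used CD133+ neurospheres from four GBM patients, seven concentrations, 48 h exposure and ATP-based viability; confirmation added three slower-growing patient lines.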
Take `CCC1(c2ccc(N)cc2)CCC(=O)NC1=O` (stereo not given): the activity, negative = cell killing was -18.5% (inactive).
Regarding `[N-]=[N+]=CC(=O)OC[C@H](N)C(=O)O`, the activity, negative = cell killing was -23.8% (inactive).
Regarding `C=C(C)[C@H]1CN[C@H](C(=O)O)[C@H]1CC(=O)O`, the activity, negative = cell killing is -14.8% (inactive).
As to `Nc1nc(N)nc(NC2CC2)n1`, the activity, negative = cell killing was -5.44% (inactive).
For the compound `O=C1CN=C(c2ccccc2)c2cc([N+](=O)[O-])ccc2N1`, the activity, negative = cell killing was -7.18% (inactive).
Consider `O=C(O)CCCc1ccc(N(CCCl)CCCl)cc1`, for which the activity, negative = cell killing is -11.3% (inactive).
Take `C=CCN1C[C@H](C)N([C@H](c2ccc(C(=O)N(CC)CC)cc2)c2cccc(OC)c2)C[C@H]1C`: the activity, negative = cell killing is -27.6% (inactive).
Regarding `CCc1cc2c(s1)-n1c(C)nnc1CN=C2c1ccccc1Cl`, the activity, negative = cell killing was -22.1% (inactive).

The same experiment, now with this note: GBM patient neurospheres viability, ATP luminescence, 48 h; at 45.9 µM (top of the series); tumour line D.
As to `CCC1(c2ccc(N)cc2)CCC(=O)NC1=O` (stereo not given), the activity, negative = cell killing is -18.3% (inactive).
Same read-out and setting: then `[N-]=[N+]=CC(=O)OC[C@H](N)C(=O)O`, with -9.43% (inactive); and `C=C(C)[C@H]1CN[C@H](C(=O)O)[C@H]1CC(=O)O`, with -15.4% (inactive); and `Nc1nc(N)nc(NC2CC2)n1`, with -12.5% (inactive).
Still for that read-out and setting: with `O=C1CN=C(c2ccccc2)c2cc([N+](=O)[O-])ccc2N1` the figure was -17.8% (inactive); with `O=C(O)CCCc1ccc(N(CCCl)CCCl)cc1`, -13.2% (inactive); with `CCc1cc2c(s1)-n1c(C)nnc1CN=C2c1ccccc1Cl`, -8.05% (inactive).

Still in this experiment, the particulars now being: GBM patient neurospheres viability, ATP luminescence, 48 h; tumour line A.
In the case of `CN1CCC(O)(c2ccc(F)cc2)C(C(=O)c2ccc(F)cc2)C1` (stereo not given), the Potency is 12.6 µM (active).
On the same count and under the same terms, then `CN1CC[C@]23c4c5ccc(O)c4O[C@H]2[C@@H](O)C=C[C@H]3[C@H]1C5`, with 20 µM (active).
Still for that read-out and setting: with `CN1C(=O)COc2c(C(=O)NC3CN4CCC3CC4)cc(Cl)cc21` (stereo not given) the figure was 22.4 µM (active).
On to `C=CCN1C[C@H](C)N([C@H](c2ccc(C(=O)N(CC)CC)cc2)c2cccc(OC)c2)C[C@H]1C`, for which the Potency was 7.08 µM (active).
In the case of `CC(Cc1ccccc1)NCCn1cnc2c1c(=O)n(C)c(=O)n2C` (stereo not given), the Potency is 31.6 µM (active).
